Inconclusive results are not listed. The source made the active and inactive calls. How the source made its calls: active means hit-call score of the fitted dose curve at least 0.9, where 1 is the maximum; inconclusive means response in the unintended direction; inactive means score below 0.9.
Tests used:
[1] = ACEA_ER_AUC_viability: ACEA Biosciences xCELLigence Real-Time Cell Analysis on Estrogen Receptor Agonism for Viability (AID 2283782);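 further: continuous compound exposure with impedance area under curve over 80 h; hit means loss of impedance signal meaning reduced cell growth or viability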
Procedure, shortened: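 T-47D human breast cells in phenol red-free RPMI1640 with 10% charcoal-stripped FBS were dosed with an 8-point 1:4 dilution series from 100 uM top final concentration, in duplicate. Impedance-based growth was followed for 80 h; AUC analysed versus DMSO.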

[2] = ACEA_AR_antagonist_AUC_viability: ACEA Biosciences xCELLigence Real-Time Cell Analysis on Androgen Receptor Antagonism for Viability (AID 2283776);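 further: 22Rv1 human prostate cancer cells growing on impedance electrode plates; area under impedance growth curve at 80 h after dosing as viability; hits lower the growth signal relative to DMSO meaning cytotoxicity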
Procedure, shortened: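 Viability endpoint from label-free cell-index monitoring: 22Rv1 cultures treated with an eight-point 1:4 dilution series starting at 100 uM final, AUC at 80 h fitted against DMSO.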

[3] = target: AR (gene 367) (UniProt P10275); assay: ACEA_AR_agonist_80hr: ACEA Biosciences xCELLigence Real-Time Cell Analysis on Androgen Receptor Agonism for Proliferation (AID 2283783);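 further: hits increase impedance growth signal above DMSO baseline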
AR (gene 367), sequence (P10275 whole entry, looked up): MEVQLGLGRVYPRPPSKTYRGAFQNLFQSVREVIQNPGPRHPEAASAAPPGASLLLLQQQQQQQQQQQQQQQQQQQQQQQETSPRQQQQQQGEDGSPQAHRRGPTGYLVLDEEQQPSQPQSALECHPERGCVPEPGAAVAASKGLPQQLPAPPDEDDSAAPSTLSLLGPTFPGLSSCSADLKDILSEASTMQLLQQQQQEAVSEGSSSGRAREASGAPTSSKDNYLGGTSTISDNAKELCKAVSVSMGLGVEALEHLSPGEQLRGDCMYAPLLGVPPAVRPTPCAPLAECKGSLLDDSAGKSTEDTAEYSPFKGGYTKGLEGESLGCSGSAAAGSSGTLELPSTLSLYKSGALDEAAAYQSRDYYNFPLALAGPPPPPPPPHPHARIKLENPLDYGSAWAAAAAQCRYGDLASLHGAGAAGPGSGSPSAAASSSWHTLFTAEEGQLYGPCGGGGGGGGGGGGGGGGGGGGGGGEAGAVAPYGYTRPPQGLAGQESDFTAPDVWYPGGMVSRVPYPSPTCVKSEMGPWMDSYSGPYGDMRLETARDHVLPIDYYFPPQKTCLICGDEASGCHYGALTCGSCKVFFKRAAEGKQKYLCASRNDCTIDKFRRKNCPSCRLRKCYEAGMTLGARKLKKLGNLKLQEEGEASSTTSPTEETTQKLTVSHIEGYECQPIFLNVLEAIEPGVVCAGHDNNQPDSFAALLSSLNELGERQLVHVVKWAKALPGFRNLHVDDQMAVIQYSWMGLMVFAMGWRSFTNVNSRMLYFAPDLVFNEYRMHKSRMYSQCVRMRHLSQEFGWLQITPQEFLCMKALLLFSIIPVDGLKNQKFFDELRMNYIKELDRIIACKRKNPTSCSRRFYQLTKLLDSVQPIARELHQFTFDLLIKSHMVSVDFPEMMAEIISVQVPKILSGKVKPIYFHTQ
Procedure, shortened: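 22Rv1 human prostate cancer cells were seeded after preconditioning in assay medium and monitored overnight, then dosed in an eight-point 1:4 dilution series from 100 uM (≤0.5% DMSO). Impedance-based growth was read at 80 h, gain-of-signal versus DMSO.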

[4] = STM_H9_NormalizedViability: Cytotoxicity Assessment at 120 hours in the Stemina devTOX quickPredict H9 human embryonic stem cell (hESC)-based Assay (AID 2283784)
Procedure, shortened: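 Chemicals are tested blinded on H9 human embryonic stem cells in the pluripotent state, with medium exchanged daily. After background correction, fluorescence from CellTiter-Fluor is scaled against 0.1% DMSO wells, and decreases are scored.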

[5] = target: AR (gene 367) (UniProt P10275); assay: ACEA_AR_antagonist_80hr: ACEA Biosciences xCELLigence Real-Time Cell Analysis on Androgen Receptor Antagonism for Proliferation (AID 2283787);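 further: hits lower the impedance growth signal relative to DMSO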
Procedure, shortened: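 Impedance readout (RT-CES), 80 h post-dose; loss-of-signal vs DMSO baseline. 22Rv1 cells in assay medium. Compounds: 8-pt 1:4 series, max 100 uM final, up to 0.5% DMSO; n = 2.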

[6] = tested on: frog Estrogen Receptor (ESR2), gene 100174814; assay: ATG_frER2_XSP1: Attagene TRANS-FACTORIAL Multi-Species (XSP1) HepG2 Assay for frog Estrogen Receptor (ESR2) (AID 2283774)
Procedure, shortened: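 HepG2 cells transiently transfected with GAL4-UAS multiplexed reporter units expressing chimeric NR-Gal4 proteins; reporter mRNA measured 24 h after dosing by RT-PCR, FAM labeling, HpaI digestion and capillary electrophoresis. Gain-of-signal relative to DMSO; 3 nM 6-alpha-fluorotestosterone present.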

[7] = tested on: frog Estrogen Receptor (ESR1), gene 398734; assay: ATG_frER1_XSP1: Attagene TRANS-FACTORIAL Multi-Species (XSP1) HepG2 Assay for frog Estrogen Receptor (ESR1) (AID 2283777)
Procedure, shortened: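 Read-out: fluorescent reporter mRNA via RT-PCR, HpaI digestion and capillary electrophoresis, after 24 h chemical exposure of transiently transfected human HepG2 cells expressing exogenous NR-Gal4 chimeras. DMSO served as baseline for positive-direction fitting.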

[8] = tested on: zebrafish Estrogen Receptor (ESR2A), gene 317734; assay: ATG_zfER2a_XSP1: Attagene TRANS-FACTORIAL Multi-Species (XSP1) HepG2 Assay for zebrafish Estrogen Receptor (ESR2A) (AID 2283778)
Procedure, shortened: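 HepG2 cells transiently transfected with multiplexed GAL4-UAS reporter units and chimeric NR-GAL4 receptors; 24 h compound exposure with 3 nM 6-alpha-fluorotestosterone present. Reporter mRNA quantified by RT-PCR and capillary electrophoresis, gain-of-signal fitted relative to DMSO.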

[9] = target: chicken Estrogen Receptor (ESR1), ESR1 (gene 396099) (UniProt P06212); assay: ATG_chERa_XSP1: Attagene TRANS-FACTORIAL Multi-Species (XSP1) HepG2 Assay for chicken Estrogen Receptor (ESR1) (AID 2283779)
chicken Estrogen Receptor (ESR1), ESR1 (gene 396099), sequence (P06212 whole entry, looked up, the tested form may be a part): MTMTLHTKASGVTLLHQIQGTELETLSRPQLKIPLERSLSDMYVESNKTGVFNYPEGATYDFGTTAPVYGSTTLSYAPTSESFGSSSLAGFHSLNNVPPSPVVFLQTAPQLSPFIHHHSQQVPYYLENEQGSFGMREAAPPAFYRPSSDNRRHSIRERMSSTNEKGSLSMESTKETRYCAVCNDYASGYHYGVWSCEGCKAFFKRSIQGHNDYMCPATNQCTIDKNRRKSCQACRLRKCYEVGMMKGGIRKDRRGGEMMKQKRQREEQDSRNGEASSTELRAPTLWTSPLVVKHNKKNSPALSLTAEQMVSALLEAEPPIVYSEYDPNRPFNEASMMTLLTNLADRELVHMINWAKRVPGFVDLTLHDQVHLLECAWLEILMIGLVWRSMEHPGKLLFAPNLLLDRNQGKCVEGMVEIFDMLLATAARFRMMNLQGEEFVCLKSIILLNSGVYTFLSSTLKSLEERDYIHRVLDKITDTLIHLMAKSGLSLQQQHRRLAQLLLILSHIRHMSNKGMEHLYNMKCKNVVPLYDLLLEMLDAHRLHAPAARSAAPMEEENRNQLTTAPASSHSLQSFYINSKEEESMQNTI
Procedure, shortened: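 HepG2 cells transiently transfected with multiplexed GAL4-UAS reporter units expressing chimeric NR-Gal4 proteins; 3 nM 6-alpha-fluorotestosterone present. Reporter mRNA measured 24 h after dosing by RT-PCR, FAM labelling, HpaI digest and capillary electrophoresis; gain of signal versus DMSO.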

[10] = tested on: turtle Estrogen Receptor (ESR1), gene 101933533; assay: ATG_trERa_XSP1: Attagene TRANS-FACTORIAL Multi-Species (XSP1) HepG2 Assay for turtle Estrogen Receptor (ESR1) (AID 2283781)
Procedure, shortened: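 HepG2 cells transiently transfected with GAL4-UAS reporter units and chimeric NR-Gal4 constructs, dosed for 24 h with 3 nM 6-alpha-fluorotestosterone present. Reporter mRNA was quantified by RT-PCR, fluorescent labelling and capillary electrophoresis, with gain of signal fitted relative to DMSO.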

[11] = ATG_M_06_XSP1: Attagene TRANS-FACTORIAL Multi-Species (XSP1) HepG2 Assay for M06 Transcription Factor (Internal Marker) (AID 2283790)
Procedure, shortened: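 Transfected HepG2 multi-reporter system treated 24 h in the presence of 3 nM 6-alpha-fluorotestosterone. The M06 internal marker transcript was quantified by RT-PCR with capillary electrophoresis as a background control, and gain of signal was scored versus DMSO.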

[12] = ATG_M_61_XSP1: Attagene TRANS-FACTORIAL Multi-Species (XSP1) HepG2 Assay for M61 Transcription Factor (Internal Marker) (AID 2283797)
Procedure, shortened: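 HepG2 cells transiently transfected with multiplexed GAL4-driven reporter units, dosed 24 h with 3 nM 6-alpha-fluorotestosterone present. Reporter mRNA quantified by RT-PCR, 6-FAM labelling, HpaI digestion and capillary electrophoresis; internal-marker background control, gain of signal versus DMSO.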

[13] = target: frog Thyroid hormone Receptor alpha (TRa), thra-a (gene 397942) (UniProt P15204); assay: ATG_frTRa_XSP1: Attagene TRANS-FACTORIAL Multi-Species (XSP1) HepG2 Assay for frog Thyroid hormone Receptor alpha (TRa) (AID 2283804)
frog Thyroid hormone Receptor alpha (TRa), thra-a (gene 397942), sequence (P15204 whole entry, looked up, the tested form may be a part): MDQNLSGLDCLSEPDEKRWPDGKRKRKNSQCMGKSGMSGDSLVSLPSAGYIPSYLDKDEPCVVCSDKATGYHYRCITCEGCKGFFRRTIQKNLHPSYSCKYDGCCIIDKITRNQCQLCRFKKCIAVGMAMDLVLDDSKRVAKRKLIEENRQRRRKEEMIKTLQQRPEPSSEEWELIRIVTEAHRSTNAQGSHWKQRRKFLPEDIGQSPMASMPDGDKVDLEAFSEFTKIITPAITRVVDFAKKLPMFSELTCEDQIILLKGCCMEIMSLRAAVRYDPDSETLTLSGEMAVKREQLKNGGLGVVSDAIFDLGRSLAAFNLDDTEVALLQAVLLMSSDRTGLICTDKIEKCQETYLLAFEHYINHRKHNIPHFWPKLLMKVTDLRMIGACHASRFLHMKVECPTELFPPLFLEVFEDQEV
Procedure, shortened: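 HepG2 cells transiently transfected with frog TRa-GAL4 chimeric reporter units, dosed 24 hr with 3 nM 6-alpha-fluorotestosterone present; reporter mRNA quantified by RT-PCR, fluorescent labelling and capillary electrophoresis, gain of signal versus DMSO.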

For CN(C(=O)C(F)(F)C(F)(F)C(F)(F)F)[Si](C)(C)C, the outcome [1] was “inactive”.

With CCCCCCCCn1sc(Cl)c(Cl)c1=O the outcome [2] was “inactive”.

With Cc1ccc(O)c(-n2nc3ccccc3n2)c1 the outcome [2] was “inactive”.

With CCN=c1cc2oc3cc(NCC)c(C)cc3c(-c3ccccc3C(=O)OCC)c-2cc1C the AC50 [2] was 0.0138 µM (active), the AC50 [1] was 5.61 µM (active) and the outcome [3] was “inactive”. The AC50 [4] was 0.116 µM (active) and the AC50 [5] was 0.0436 µM (active).

In the case of CCCCC(CC)COC(=O)c1ccc(N(C)C)cc1 (stereo not drawn), the outcome [2] is reported as “inactive” and the outcome [4] is reported as “inactive”.

With CCOC(=O)C1CC(=O)C(=C(O)C2CC2)C(=O)C1 (stereo not drawn) the outcome [2] was “inactive”.

With C[C@]12CC[C@H]3C(=CCc4cc(O)ccc43)[C@@H]1CCC2=O the AC50 [6] was 0.0196 µM (active), the outcome [2] was “inactive” and the AC50 [7] was 0.0202 µM (active). The AC50 [8] was 0.0139 µM (active), the AC50 [9] was 0.00659 µM (active) and the AC50 [10] was 0.00594 µM (active). For the same compound, the outcome [3] was “inactive”, the AC50 [5] was 0.687 µM (active) and the outcome [11] was “inactive”. The outcome [12] was “inactive” and the outcome [13] was “inactive”.

For O=C1C=CC(=O)N1c1ccccc1, the outcome [2] was “inactive”, the outcome [1] was “inactive” and the outcome [5] was “inactive”.

In the case of CCN=C1C=CC(=C(c2ccc(N(CC)CC)cc2)c2ccc(N(CC)CC)cc2)c2ccccc21, the AC50 [2] is reported as 0.134 µM (active), the AC50 [1] is reported as 5.37 µM (active) and the AC50 [4] is reported as 0.165 µM (active). The AC50 [5] was 0.131 µM (active).

In the case of CCOC(=O)CCC(C)=O, the outcome [1] is reported as “inactive”.

In the case of O=C(O)CCC(F)(F)C(F)(F)C(F)(F)F, the outcome [1] is reported as “inactive”.

In the case of CC(C)Nc1ccc(NC(C)C)c2c1C(=O)c1ccccc1C2=O, the outcome [2] is reported as “inactive”.

In the case of O=C(Cl)c1ccc(Cl)cc1Cl, the AC50 [1] is reported as 78.9 µM (active).

For CCCCCCCCCCCCCC[P+](CCCC)(CCCC)CCCC, the AC50 [2] was 0.0138 µM (active), the AC50 [1] was 1.73 µM (active) and the outcome [3] was “inactive”. For the same compound, the AC50 [5] was 0.0436 µM (active).

With CN(N=O)C(=O)N[C@@H]1[C@@H](O)[C@H](O)[C@@H](CO)O[C@@H]1O the outcome [1] was “inactive”.

In the case of CC(C)(C)c1cc(CCC(=O)OCC(COC(=O)CCc2cc(C(C)(C)C)c(O)c(C(C)(C)C)c2)(COC(=O)CCc2cc(C(C)(C)C)c(O)c(C(C)(C)C)c2)COC(=O)CCc2cc(C(C)(C)C)c(O)c(C(C)(C)C)c2)cc(C(C)(C)C)c1O, the outcome [2] is reported as “inactive”.

For O=C(O)C(F)(F)C(F)(F)C(F)(F)OC(F)(C(F)(F)F)C(F)(F)F, the outcome [1] was “inactive”.

In the case of OCC1CCCO1 (stereo not drawn), the AC50 [3] is reported as 0.585 µM (active).

In the case of F[Si-2](F)(F)(F)(F)F, the outcome [3] is reported as “inactive” and the outcome [5] is reported as “inactive”.
